Experimental data: the supplement of paper PMC3898565
± gives the uncertainty stated by the source.

system: U87; assay: cell viability relative to vehicle control; higher = less growth inhibition (less active); conditions: 10 µM; 72 h
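Note: viable cell number estimated from Alamar Blue fluorescence read at 560/90, part of a single-dose primary screen of an FDA-approved drug library.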

Q: For `CN=C(N)NCCC[C@H](N)C(=O)O` [L-Ornithine, N5-[imino(methylamino)methyl]-[CAS]], which cell viability is on record?
A: Its cell viability is 104.9 ± 0.88%.

Q: How did the cell viability turn out when `CN(C)CCOc1ccc(/C(=C(/CCCl)c2ccccc2)c2ccccc2)cc1` was run?
A: The cell viability was 106 ± 1.8%.

Q: `Cc1ccsc1C(=CCCN1CCC[C@@H](C(=O)O)C1)c1sccc1C` was tested. Which cell viability did it give?
A: Its cell viability is 104 ± 1.1%.

Q: How did the cell viability turn out when `CC(=O)Oc1ccccc1C(=O)Nc1ncc([N+](=O)[O-])s1` was run?
A: The cell viability was 103 ± 2.3%.

Q: With `c1ccc(-c2ccc(C(c3ccccc3)n3ccnc3)cc2)cc1` (stereo not given) as the compound, how does the cell viability read?
A: The cell viability was 101 ± 1.2%.

Q: With `CC(C)c1ccc2c(c1)c(SC(C)(C)C)c(CC(C)(C)C(=O)O)n2Cc1ccc(Cl)cc1` as the compound, how does the cell viability read?
A: Its cell viability is 99 ± 1.3%.

Q: `CC[C@H](C)C(=O)O[C@H]1CCC=C2C=C[C@H](C)[C@H](CC[C@@H]3C[C@@H](O)CC(=O)O3)[C@H]21` [mevastatin] was tested. Which cell viability did it give?
A: Its cell viability is 89.1 ± 3.1%.

Q: With `CNCC[C@H](Oc1cccc2ccccc12)c1cccs1` as the compound, how does the cell viability read?
A: The cell viability was 101 ± 4.5%.

Q: How did the cell viability turn out when `CCOC(=O)[C@H](CCc1ccccc1)N[C@H]1CCc2ccccc2N(CC(=O)O)C1=O` was run?
A: Its cell viability is 107 ± 1.2%.

Q: Which cell viability does the source give for `COc1cc2c(cc1OC)C(=O)C(CC1CCN(Cc3ccccc3)CC1)C2` (stereo not given) [Donepezil] here?
A: The cell viability was 99.1 ± 1.4%.

Q: For `CCCCCCCCCCC[C@@H](C[C@@H]1OC(=O)[C@H]1CCCCCC)OC(=O)[C@H](CC(C)C)NC=O`, which cell viability is on record?
A: The cell viability was 103 ± 3.9%.

Q: Which cell viability does the source give for `Cc1ncc([N+](=O)[O-])n1CCO` here?
A: Its cell viability is 104 ± 1.2%.

Q: `COC(=O)C[C@](O)(CCCC(C)(C)O)C(=O)O[C@@H]1C(OC)=C[C@]23CCCN2CCc2cc4c(cc2[C@H]13)OCO4` was tested. Which cell viability did it give?
A: Its cell viability is 10.3 ± 0.73%.

Q: With `CCOC(=O)c1ncn2c1CN(C)C(=O)c1cc(F)ccc1-2` as the compound, how does the cell viability read?
A: Its cell viability is 103 ± 1.8%.

Q: Which cell viability does the source give for `Cc1occc(=O)c1O` here?
A: The cell viability was 106 ± 1.4%.

Q: Which cell viability does the source give for `CC(=O)[C@H]1CC[C@H]2[C@@H]3CCC4=CC(=O)CC[C@]4(C)[C@H]3CC[C@]12C` here?
A: Its cell viability is 107 ± 3%.

Q: For `CC(=O)O[C@@]12CO[C@@H]1C[C@H](O)[C@@]1(C)C(=O)[C@H](O)C3=C(C)[C@@H](OC(=O)[C@H](O)[C@@H](NC(=O)OC(C)(C)C)c4ccccc4)C[C@@](O)([C@@H](OC(=O)c4ccccc4)[C@H]21)C3(C)C`, which cell viability is on record?
A: The cell viability was 45.2 ± 1.5%.

Q: For `CC(C)(O)c1ccccc1CC[C@@H](SCC1(CC(=O)O)CC1)c1cccc(/C=C/c2ccc3ccc(Cl)cc3n2)c1`, which cell viability is on record?
A: The cell viability was 101.8 ± 0.94%.

Q: Which cell viability does the source give for `NC(N)=Nc1nc(CSCC/C(N)=N/S(N)(=O)=O)cs1` here?
A: The cell viability was 98.4 ± 9.8%.

Q: `O=C(CCNNC(=O)c1ccncc1)NCc1ccccc1` was tested. Which cell viability did it give?
A: Its cell viability is 107.8 ± 0.97%.

Q: `OCc1cc(C(O)CNCCCCCCOCCCCc2ccccc2)ccc1O` (stereo not given) [Salmeterol] was tested. Which cell viability did it give?
A: The cell viability was 106 ± 1.1%.

Q: With `C[C@]12CC[C@@H]3c4ccc(OS(=O)(=O)O)cc4CC[C@H]3[C@@H]1CCC2=O` as the compound, how does the cell viability read?
A: Its cell viability is 110.8 ± 0.43%.

Q: For `CN1CCN(CCCN2c3ccccc3Sc3ccc(C(F)(F)F)cc32)CC1` [Trifluoperazine], which cell viability is on record?
A: The cell viability was 103 ± 0.17%.

Q: Which cell viability does the source give for `C=C1/C(=C\C=C2/CCC[C@]3(C)[C@@H]([C@H](C)CCCC(C)(C)O)CC[C@@H]23)C[C@@H](O)C[C@@H]1O` here?
A: Its cell viability is 105 ± 2.2%.

Q: With `CC1=C(C(=O)O)N2C(=O)[C@@H](NC(=O)[C@H](N)c3ccccc3)[C@H]2SC1` [Cephalexin monohydrate] as the compound, how does the cell viability read?
A: The cell viability was 100 ± 1.7%.

Q: How did the cell viability turn out when `OC[C@H]1O[C@@H](Oc2cc(O)cc(/C=C/c3ccc(O)cc3)c2)[C@H](O)[C@@H](O)[C@@H]1O` was run?
A: The cell viability was 99.7 ± 3.1%.

Q: How did the cell viability turn out when `O=C(c1ccc(F)cc1)C1CCN(CCn2c(=S)[nH]c3ccccc3c2=O)CC1` [Altanserin] was run?
A: The cell viability was 99.9 ± 2.9%.

Q: `CNCC[C@@H](Oc1ccccc1C)c1ccccc1` was tested. Which cell viability did it give?
A: The cell viability was 108.2 ± 1%.

Q: `C[C@H]1COc2c(C3(N)CC3)c(F)cc3c(=O)c(C(=O)O)cn1c23` was tested. Which cell viability did it give?
A: Its cell viability is 101.8 ± 0.5%.

Q: With `CCOc1cc(N)c(Cl)cc1C(=O)NCC1CN(Cc2ccc(F)cc2)CCO1` (stereo not given) as the compound, how does the cell viability read?
A: Its cell viability is 108 ± 1.4%.

Q: Which cell viability does the source give for `CC1=Nc2ccc(Cl)cc2S(=O)(=O)N1` here?
A: Its cell viability is 101 ± 1.6%.

Q: With `N[C@@H]1CONC1=O` as the compound, how does the cell viability read?
A: Its cell viability is 96.3 ± 5%.

Q: `COc1ccc(-c2cc(=O)c3c(OC)c(OC)c(OC)c(OC)c3o2)cc1OC` [Nobiletin] was tested. Which cell viability did it give?
A: Its cell viability is 104.9 ± 0.98%.

Q: With `COc1ccccc1N1CCN(CCCNc2cc(=O)n(C)c(=O)n2C)CC1` as the compound, how does the cell viability read?
A: The cell viability was 109 ± 1.7%.

Q: How did the cell viability turn out when `CN(C)CCCC1(c2ccc(F)cc2)OCc2cc(C#N)ccc21` (stereo not given) [Citalopram] was run?
A: Its cell viability is 102 ± 1.4%.

Q: For `COc1ccc(CC2c3cc(OC)c(OC)cc3CC[N+]2(C)CCC(=O)OCCCCCOC(=O)CC[N+]2(C)CCc3cc(OC)c(OC)cc3C2Cc2ccc(OC)c(OC)c2)cc1OC` (stereo not given), which cell viability is on record?
A: The cell viability was 110 ± 0.2%.

Q: For `CN(C)CCC[C@@]1(c2ccc(F)cc2)OCc2cc(C#N)ccc21`, which cell viability is on record?
A: The cell viability was 103 ± 1.9%.

Q: With `COc1ccc(CN2CCN(C(c3ccc(F)cc3)c3ccc(F)cc3)CC2)c(OC)c1OC` as the compound, how does the cell viability read?
A: The cell viability was 69.3 ± 8.6%.

Q: `Nc1[nH]c(=O)ncc1F` was tested. Which cell viability did it give?
A: The cell viability was 102 ± 1.7%.

Q: Which cell viability does the source give for `O=C1CN2Cc3c(ccc(Cl)c3Cl)N=C2N1` here?
A: The cell viability was 103 ± 2.1%.
